Screening data as filed in PubChem.
CHRM1 antagonist: antagonists of human M1 muscarinic receptor; P11229; CHO-K1 hM1, Fluo-8 calcium fluorescence, ACh EC80 antagonist; inhibition, % at 3 µM; 360,000 compounds, 1.3% hits; AID 588852;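 active = percent inhibition above its own plate's cutoff, namely the mean of that plate's compound wells plus 3 SD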;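 note: peak over basal fluorescence ratio during 140 s after agonist addition; 0% = ACh EC80 plus DMSO and 100% = DMSO alone without agonist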
Target sequence (P11229 whole entry, looked up): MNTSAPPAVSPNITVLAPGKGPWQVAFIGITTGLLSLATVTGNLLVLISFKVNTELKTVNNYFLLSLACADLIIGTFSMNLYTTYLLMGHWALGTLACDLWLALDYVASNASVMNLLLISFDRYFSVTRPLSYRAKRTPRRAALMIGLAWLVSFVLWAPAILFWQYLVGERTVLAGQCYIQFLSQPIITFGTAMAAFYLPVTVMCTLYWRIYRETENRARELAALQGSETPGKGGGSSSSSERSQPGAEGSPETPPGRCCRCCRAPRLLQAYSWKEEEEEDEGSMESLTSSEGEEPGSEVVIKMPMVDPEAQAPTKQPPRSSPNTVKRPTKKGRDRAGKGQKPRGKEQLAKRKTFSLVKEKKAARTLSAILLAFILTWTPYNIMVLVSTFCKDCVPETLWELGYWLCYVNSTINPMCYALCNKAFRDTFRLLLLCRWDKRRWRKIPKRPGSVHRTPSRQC
CHRM1 PAM: potentiates human M1 receptor response to acetylcholine | activation, % at 3 µM | P11229 | CHO-K1 hM1, Fluo-8 calcium fluorescence, ACh EC20; 0% = ACh EC20, 100% = maximal ACh | 360,000 compounds, 0.088% hits | AID 588819; in the data active = activation above about 19%, passing the limit was not always enough
CHRM1 agonist: human M1 muscarinic receptor agonism. CHO-K1 hM1, Fluo-8 calcium fluorescence, agonist mode; 0% DMSO, 100% acetylcholine EC100. activation, % at 3 µM. 360,000 compounds, 0.33% hits. AID 588814;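 active = activation above the run's mean compound activation plus 3 SD, cut at about 16% in these data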;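 note: peak over basal fluorescence ratio within a 140 s kinetic read after compound addition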
CHO-K1 Ca PAM: counter-screen for M1 PAMs: effect in parental CHO-K1 cells | ATP EC20, Fluo-8 calcium fluorescence; 0% at ATP EC20, 100% at ATP max | activation, % at 3 µM | 360,000 compounds, 0.02% hits | AID 602247;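 active = activation above the run cutoff, the mean activation of all test compounds plus 3 SD, cut at about 40% in these data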;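 note: peak over basal fluorescence ratio in a 140 s read after ATP addition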
CHO-K1 Ca ag: nonselective activator or artifact in parental CHO-K1 cells; Fluo-8 calcium fluorescence; scaled to maximal ATP response, vehicle zero; activation, % at 3 µM; 360,000 compounds, 0.48% hits; AID 602248; in the data active = activation above about 15%;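 note: untransfected CHO-K1 host cells lacking M1 receptor as counterscreen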
CHO-K1 Ca antag: counter-screen for M1 antagonists: effect in parental CHO-K1 cells; ATP-induced calcium, Fluo-8 fluorescence; inhibition, % at 3 µM; 360,000 compounds, 0.6% hits;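 active = inhibition above a per-plate cutoff, the plate's mean sample inhibition plus 3 SD, cut at about 24% in these data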;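 note: 0% = DMSO plus EC80 ATP and 100% = DMSO alone without ATP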
* hit, by the source's call. Hits are enriched below; roughly 2.3% of the tested compounds scored in any of these assays.

SMILES | CHRM1 antagonist | CHRM1 PAM | CHRM1 agonist | CHO-K1 Ca PAM | CHO-K1 Ca ag | CHO-K1 Ca antag
CC(C)(C)n1nnnc1C(c1cccs1)N(Cc1ccccc1)Cc1ccco1 (configuration not stated) | -1 | -2 | -4 | 6 | 0 | -9
COc1ccc(CNC(=O)Cn2nnc3ccccc3c2=O)cc1 | -3 | 7 | -4 | 8 | 1 | -7
CCCCC(CC)C(=O)Nc1ncc([N+](=O)[O-])s1 (configuration not stated) | 49* | -23 | -3 | -3 | 8 | 26*
CCc1cccc(C)c1NC(=S)NCC(c1cccnc1)N(C)C (configuration not stated) | -1 | 0 | -9 | -5 | 17* | 8
Cc1nnc(NC(=O)c2cc(-c3ccncc3)nc3c(C)cccc23)s1 | 1 | 4 | -1 | 0 | 0 | 14
CCOC(=O)C1CCCN(C2CC(=O)N(c3ccc(C)cc3)C2=O)C1 (configuration not stated) | -7 | -4 | 20* | 11 | 0 | -21
OC(COC(c1ccccc1)c1ccccc1)CN1CCc2ccccc2C1 (configuration not stated) | 12 | -25 | -8 | 12 | 4 | -1
CCOC(=O)N1CCN(C(=O)c2ccc(NS(=O)(=O)c3ccc(C)cc3)cc2)CC1 | 0 | 0 | 4 | 20 | 4 | 2
C[C@@]12C(=O)Nc3ccc(Cl)cc3C(=O)N1[C@H]1c3ccccc3OC[C@@H]1[C@@H]2c1ccccc1 | 33* | -15 | -3 | 11 | 0 | -12
COc1cc(/C=N/NC(=O)C(=O)/C=C2\NC3(CCCC3)Cc3ccccc32)ccc1O | -4 | 9 | 22* | 14 | 13 | 7
CC[C@H](C)Cc1cn([C@@H](CCCCNC(=O)OC(C)(C)C)C(=O)NCCCCCCCCCCC(=O)N2CCN(C(=O)OC(C)(C)C)CC2)nn1 | 48* | -28 | -2 | -6 | 5 | -1
O=C(Nc1nnc(-c2ccccc2)o1)c1nc2ccccc2s1 | -2 | -9 | 66* | 26 | 8 | -12
CCOC(=O)c1c(C)[nH]c(C(=O)OCC(=O)Nc2cc(Cl)ccc2OC)c1C | -3 | 5 | -3 | 17 | 0 | -15
CCOC(=O)/C(C#N)=C\C1=C(N2CCOCC2)CC(C)(C)OC1 | -16 | 14 | -4 | 24 | 1 | -9
COc1ccc(CCNC(=O)c2ccccc2SC)cc1 | 10 | 0 | -3 | -14 | 0 | 4
CCOC(=O)C1=C(C)Nc2ccccc2N/C1=N\S(=O)(=O)c1cc(C(=O)O)ccc1Cl | 13 | -7 | -1 | -4 | 9 | 5
CCOc1cc(N(CC)CC)ccc1/C=C(/C#N)c1nc2ccccc2[nH]1 | 52* | -19 | 36* | -8 | 19* | 21
CCOC(=O)C1(C)CCN1C(=O)c1cc(F)cc(F)c1 (configuration not stated) | -6 | 7 | -4 | 21 | 1 | -13
COc1ccc(NCc2ccc(OC)c(Cn3ccnc3)c2)c(OC)c1 | 34* | -22 | -9 | -3 | 5 | -3
CCOc1ccc(S(=O)(=O)N2CCC(C(=O)OC(C)C(=O)N(C)C3CCCCC3)CC2)cc1 (configuration not stated) | -6 | 3 | -4 | 12 | 5 | -16
O=C(NCCc1ccccc1)c1ccc(NC(=O)c2cccnc2)cc1 | -19 | 8 | -4 | 12 | 3 | -3
CC(=O)Nc1ccc(C(=O)COC(=O)C2CC2)c(F)c1 | 0 | 10 | 5 | -30 | 0 | 28*
COc1ccc(C(CCNCc2ccc(OC(C)C)cc2)c2ccccc2OC)cc1 (configuration not stated) | 1 | 10 | 3 | -4 | 18* | 14
CC1CCCCC1NC(=O)c1cccc(S(=O)(=O)N2CCN(Cc3ccccc3)CC2)c1 (configuration not stated) | 13 | -8 | -4 | -16 | 3 | 0
COc1ccc(NC(=O)c2c(F)c(F)c(F)c(F)c2F)cc1Cl | 6 | -8 | -3 | -6 | 2 | 32*
SMILES | CHRM1 antagonist | CHRM1 PAM | CHRM1 agonist | CHO-K1 Ca PAM | CHO-K1 Ca ag | CHO-K1 Ca antag
CNS(=O)(=O)c1cnccc1N1CCN(C)CC1 | -5 | 6 | -12 | 17 | 3 | 5
Cc1ccc2nc(SCc3nc4c(cnn4-c4ccccc4)c(=O)[nH]3)[nH]c2c1 | 26 | -6 | 12 | 0 | 11 | 27*
CCCC(=O)N1CCN(c2ccc(NC(=O)c3cc4ccccc4o3)cc2Cl)CC1 | 55* | -17 | 5 | -4 | 13 | 20
CCOc1ncccc1C(=O)Nc1cc(S(=O)(=O)N(CC)CC)ccc1N1CCOCC1 | 5 | 17 | 4 | 7 | 0 | -10
CCCCOc1ccc(Br)cc1/C(C)=N/NC1=NCCN1 | 73* | -22 | -4 | 8 | 1 | 2
CC(=O)N1CCN(S(=O)(=O)c2c(C)n(C)c(=O)n(C)c2=O)CC1 | -10 | 9 | -1 | 7 | 1 | -7
CC1CN(C(=O)COC(=O)c2ccc(N(C)C)cc2)CC(C)O1 (configuration not stated) | 6 | -3 | -3 | -6 | 2 | 8
Nc1c(-c2ccccc2)n[nH]c1-c1ccccc1 | 104* | -37 | -14 | 5 | 2 | -9
CC(C)CC1=NN2C(=N)/C(=C\c3coc4ccccc4c3=O)C(=O)N=C2S1 | 45* | -31 | 125* | -14 | 100* | 45*
CCOc1cc2c(cc1/C=C(/C#N)c1ccc(C(=O)O)cc1)OCO2 | -9 | 5 | -5 | 4 | 18* | 7
CC(C)C(=O)N1CCN(c2ccccc2NC(=O)c2ccc(C#N)cc2F)CC1 | 9 | 4 | -6 | 5 | 22* | -2
O=C(NCCOc1ccccc1)c1ccccc1NC(=O)C1CCCO1 (configuration not stated) | -3 | 7 | -5 | 8 | 18* | 2
O=C(Nc1ccc(S(=O)(=O)Nc2ncccn2)cc1)c1ccc(Br)cc1 | -14 | 5 | -2 | 12 | 0 | -5
NC(=S)NNC(=O)C12CC3CC(CC(C3)C1)C2 | 23* | -6 | 29* | -6 | 19* | 8
COc1cc(C(=O)O)nc(OC)n1 | 0 | 1 | -3 | -4 | 1 | 10
CCC1CCCCN1CCCNC(=O)c1ccc2c(c1)N(Cc1c(F)cccc1Cl)C(=O)CS2 (configuration not stated) | 100* | -22 | -5 | -10 | 0 | -14
COc1ccc(CNC(=O)c2cc3c(C)nc4ccccc4c3o2)c(OC)c1 | 37* | -19 | -5 | 2 | 8 | 15
O=C(COC(=O)/C=C/c1ccc(Cl)c(Cl)c1)NC1CCS(=O)(=O)C1 (configuration not stated) | 15 | -5 | 1 | -2 | 16* | 14
O=C(COc1ccc2ccccc2c1)N1CCN(c2ccccc2O)CC1 | -9 | -6 | -1 | -6 | 1 | 24*
COc1ccccc1NC(=S)N(Cc1ccccn1)Cc1ccccc1Cl | -15 | 7 | -5 | 5 | 7 | 36*
CCOC(=O)c1ccc(NC(=O)C2CCN(S(=O)(=O)c3ccccc3)CC2)cc1 | -20 | 11 | 3 | 17 | 1 | 0
CC(C)(C)C1CCC2(CC1)C(C#N)=C(SCC(=O)Nc1ccccc1)NC(=O)C2C#N (configuration not stated) | 20 | -12 | 5 | -1 | 10 | 27*
